# Assay results from PubChem BioAssay (Tox21).
# Several values for one entry are separate records, joined by “and”; a condition that tells them apart may be missing. Identical values can stand only once. Inconclusive results are not listed. Where a call stands in place of a potency, no number is given. More than one record can exist for a structure, and the calls need not agree. Activity calls are given as the source filed them. Unless noted, calls come from the whole dose curve; as a rule, active = well fitted curve in the direction sought with a large enough effect in the repeat runs; inconclusive = weak or mixed curves; inactive = no such curve, though single readings can be large; an effect the other way counts as inactive or inconclusive.
# Columns and labels:
# [1] = biological target: Acetylcholinesterase (Homo sapiens) (UniProt P22303); assay: Acetylcholinesterase (AChE) small molecule antagonists: enzyme-based qHTS assay (AID 1347397; calls by dose curve; note: nearly all actives have a fitted effect of over 55% in size; note: potency is the fitted concentration of half-maximal effect); conditions: Potency: AChE enzyme activity inhibition; outcome: AChE enzyme activity inhibition
# Summary of the method: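 Absorbance-based detection of thiocholine with DTNB served as the read-out. Recombinant human AChE was exposed to compound for 30 min at RT before a 10 min RT incubation with acetylthiocholine.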
# [2] = biological target: Acetylcholinesterase (Homo sapiens) (UniProt P22303); assay: Acetylcholinesterase (AChE) small molecule antagonists: fluorescence cell-based qHTS assay (AID 1347398; calls by dose curve; note: nearly all actives have a fitted effect of over 50% in size; note: potency is the fitted concentration of half-maximal effect); conditions: Potency: AChE activity; outcome: AChE activity
# Summary of the method: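 Fluorimetric cell-based assay: intact SH-SY5Y cells, 30 min compound preincubation at 37 C, acetylthiocholine substrate with thiol probe Thiolite Green, 40 min RT development, fluorescence 490/520 nm.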
# [3] = biological target: Acetylcholinesterase (Homo sapiens) (UniProt P22303); assay: Acetylcholinesterase (AChE) small molecule antagonists: enzyme-based qHTS assay with human liver microsomes (AID 1347399; calls by dose curve; note: nearly all actives have a fitted effect of over 60% in size); conditions: Potency: qHTS inhibition; outcome: qHTS inhibition
# Summary of the method: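 Recombinant human AChE (50 mU/mL in the enzyme mix) and human liver microsomes (0.25 mg/mL final) were preincubated with compound and NADPH (0.25 mg/mL final) for 30 min at 37 C. Acetylthiocholine/DTNB was then added; thiocholine was read colorimetrically after 10 min at room temperature.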
# [4] = biological target: Cytochrome P450 2D6 (Homo sapiens) (UniProt P10635); assay: Cytochrome P450 Family 2 Subfamily D Member 6 (CYP2D6) small molecule antagonists: luciferase reporter qHTS assay (AID 1671196); note: nearly all actives have a fitted effect of over 50% in size; note: potency is the fitted concentration of half-maximal effect
# Summary of the method: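 CYP2D6 enzyme–substrate mix was held with compound for 10 min at room temperature, then NADPH regeneration solution was added and the reaction ran 1 h at room temperature. Luciferin product was detected by luminescence after 20 min with detection reagent.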
# [5] = biological target: Cytochrome P450 2C19 (Homo sapiens) (UniProt P33261); assay: Cytochrome P450 Family 2 Subfamily C Member 19 (CYP2C19) small molecule antagonists: luciferase reporter qHTS assay (AID 1671197); note: nearly all actives have a fitted effect of over 65% in size; note: potency is the fitted concentration of half-maximal effect
# Summary of the method: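 Light output is proportional to CYP2C19 activity: proluciferin substrate is converted to luciferin, then detected by a luciferin detection reagent that also stops the 1 h, 37C NADPH-driven reaction. Ketoconazole serves as positive control.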
# [6] = biological target: Voltage-gated inwardly rectifying potassium channel KCNH2 (Homo sapiens) (UniProt Q12809); assay: Human Ether-a-go-go-Related Gene (hERG) channel small molecule antagonists: fluorescence cell-based qHTS assay (AID 1671200); note: nearly all actives have a fitted effect of over 50% in size; note: potency is the fitted concentration of half-maximal effect
# Summary of the method: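 hERG-U2OS cells plated overnight at 37 C, loaded with FluxOR II dye 1 h at RT in dark; after 10 min, thallium stimulus added. Fluorescence (480/540 nm) read kinetically for 2 min at 1 s intervals.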
# [7] = biological target: Cytochrome P450 3A4 (Homo sapiens) (UniProt P08684); assay: Cytochrome P450 Family 3 Subfamily A Member 4 (CYP3A4) small molecule antagonists: luciferase reporter qHTS assay (AID 1671201); note: nearly all actives have a fitted effect of over 50% in size; note: potency is the fitted concentration of half-maximal effect
# Summary of the method: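 P450-Glo CYP3A4 luminescent assay: compounds preincubated 10 min at room temperature with enzyme and proluciferin substrate, NADPH regeneration added, 1 h room-temperature reaction, stopped with luciferin detection reagent; luminescence read after 20 min. Ketoconazole positive control.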
# [8] = biological target: Cytochrome P450 2C9 (Homo sapiens) (UniProt P11712); assay: Cytochrome P450 Family 2 Subfamily C Member 9 (CYP2C9) small molecule antagonists: luciferase reporter qHTS assay (AID 1671198); note: nearly all actives have a fitted effect of over 50% in size; note: potency is the fitted concentration of half-maximal effect
# Summary of the method: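 Enzyme-substrate mix preincubated with compound 10 min at room temperature; reaction started with NADPH regeneration solution, 1 h 37C. Luminescent luciferin product read after 20 min detection reagent.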
# [9] = biological target: Cytochrome P450 1A2 (Homo sapiens) (UniProt P05177); assay: Cytochrome P450 Family 1 Subfamily A Member 2 (CYP1A2) small molecule antagonists: luciferase reporter qHTS assay (AID 1671199); note: nearly all actives have a fitted effect of over 50% in size; note: potency is the fitted concentration of half-maximal effect
# Summary of the method: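 Human CYP1A2 activity measured with a P450-Glo proluciferin substrate; compounds in DMSO preincubated 10 min at room temperature with enzyme-substrate mix, then NADPH regeneration system added for 1 h. Luciferin detection reagent, 20 min, luminescence read.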
# Sequence of Cytochrome P450 3A4 (Homo sapiens) (P08684 whole entry, looked up): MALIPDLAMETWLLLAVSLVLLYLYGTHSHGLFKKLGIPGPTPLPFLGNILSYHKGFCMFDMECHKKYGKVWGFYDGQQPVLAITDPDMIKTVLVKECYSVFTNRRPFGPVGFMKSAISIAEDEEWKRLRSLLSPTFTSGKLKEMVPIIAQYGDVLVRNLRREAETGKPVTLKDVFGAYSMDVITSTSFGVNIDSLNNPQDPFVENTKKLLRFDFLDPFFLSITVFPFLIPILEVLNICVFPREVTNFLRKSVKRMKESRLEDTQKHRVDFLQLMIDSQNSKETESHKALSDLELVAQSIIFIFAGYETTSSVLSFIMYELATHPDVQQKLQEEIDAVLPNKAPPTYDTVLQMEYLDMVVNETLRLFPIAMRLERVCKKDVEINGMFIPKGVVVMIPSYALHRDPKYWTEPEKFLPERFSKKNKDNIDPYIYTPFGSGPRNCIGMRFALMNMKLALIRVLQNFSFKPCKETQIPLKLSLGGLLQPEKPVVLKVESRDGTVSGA
# Sequence of Acetylcholinesterase (Homo sapiens) (P22303 whole entry, looked up): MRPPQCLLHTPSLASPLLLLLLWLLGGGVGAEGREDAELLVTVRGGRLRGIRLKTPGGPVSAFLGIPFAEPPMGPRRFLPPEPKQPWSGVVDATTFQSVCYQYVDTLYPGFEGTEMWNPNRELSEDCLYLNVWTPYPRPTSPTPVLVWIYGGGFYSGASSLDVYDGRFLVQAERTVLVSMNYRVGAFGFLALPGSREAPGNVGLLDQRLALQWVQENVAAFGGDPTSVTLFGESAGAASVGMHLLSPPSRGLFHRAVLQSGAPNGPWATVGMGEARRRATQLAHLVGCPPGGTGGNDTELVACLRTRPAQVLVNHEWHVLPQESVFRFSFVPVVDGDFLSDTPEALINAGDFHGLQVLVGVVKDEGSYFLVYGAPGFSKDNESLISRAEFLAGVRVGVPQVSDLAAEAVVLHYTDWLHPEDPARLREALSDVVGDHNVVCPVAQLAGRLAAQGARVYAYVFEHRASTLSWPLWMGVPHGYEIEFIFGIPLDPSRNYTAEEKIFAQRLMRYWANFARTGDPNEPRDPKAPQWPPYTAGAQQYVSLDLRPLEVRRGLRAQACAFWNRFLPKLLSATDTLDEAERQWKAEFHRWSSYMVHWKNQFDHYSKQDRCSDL
# Sequence of Voltage-gated inwardly rectifying potassium channel KCNH2 (Homo sapiens) (Q12809 whole entry, looked up): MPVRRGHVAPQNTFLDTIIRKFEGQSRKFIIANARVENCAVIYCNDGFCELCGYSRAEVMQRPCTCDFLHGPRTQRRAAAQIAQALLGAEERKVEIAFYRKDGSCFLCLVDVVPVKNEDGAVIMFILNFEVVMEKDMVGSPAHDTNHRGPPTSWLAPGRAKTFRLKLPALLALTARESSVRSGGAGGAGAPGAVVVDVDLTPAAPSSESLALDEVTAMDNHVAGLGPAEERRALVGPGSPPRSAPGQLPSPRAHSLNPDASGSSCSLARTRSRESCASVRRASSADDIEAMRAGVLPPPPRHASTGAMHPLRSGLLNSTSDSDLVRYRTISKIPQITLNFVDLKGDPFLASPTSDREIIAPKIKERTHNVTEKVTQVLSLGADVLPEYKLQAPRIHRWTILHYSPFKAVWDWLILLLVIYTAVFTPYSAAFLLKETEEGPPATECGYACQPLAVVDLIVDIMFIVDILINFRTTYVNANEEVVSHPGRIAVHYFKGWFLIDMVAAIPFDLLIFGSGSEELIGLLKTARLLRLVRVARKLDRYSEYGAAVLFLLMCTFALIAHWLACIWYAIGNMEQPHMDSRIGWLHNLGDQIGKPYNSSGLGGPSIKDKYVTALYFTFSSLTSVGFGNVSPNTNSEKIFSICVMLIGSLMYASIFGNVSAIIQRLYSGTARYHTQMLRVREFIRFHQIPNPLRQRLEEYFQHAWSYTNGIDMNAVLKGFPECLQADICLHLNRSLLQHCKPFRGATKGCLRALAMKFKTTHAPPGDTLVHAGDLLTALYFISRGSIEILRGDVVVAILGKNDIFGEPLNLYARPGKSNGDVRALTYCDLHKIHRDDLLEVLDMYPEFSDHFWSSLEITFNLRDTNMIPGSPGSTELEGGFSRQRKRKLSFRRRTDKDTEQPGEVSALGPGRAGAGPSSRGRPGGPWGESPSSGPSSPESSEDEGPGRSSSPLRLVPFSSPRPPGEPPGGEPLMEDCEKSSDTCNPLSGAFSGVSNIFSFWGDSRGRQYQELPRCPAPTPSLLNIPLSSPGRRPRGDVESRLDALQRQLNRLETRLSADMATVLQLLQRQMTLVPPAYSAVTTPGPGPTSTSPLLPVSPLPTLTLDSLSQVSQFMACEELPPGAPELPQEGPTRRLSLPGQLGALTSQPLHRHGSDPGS
# Sequence of Cytochrome P450 1A2 (Homo sapiens) (P05177 whole entry, looked up): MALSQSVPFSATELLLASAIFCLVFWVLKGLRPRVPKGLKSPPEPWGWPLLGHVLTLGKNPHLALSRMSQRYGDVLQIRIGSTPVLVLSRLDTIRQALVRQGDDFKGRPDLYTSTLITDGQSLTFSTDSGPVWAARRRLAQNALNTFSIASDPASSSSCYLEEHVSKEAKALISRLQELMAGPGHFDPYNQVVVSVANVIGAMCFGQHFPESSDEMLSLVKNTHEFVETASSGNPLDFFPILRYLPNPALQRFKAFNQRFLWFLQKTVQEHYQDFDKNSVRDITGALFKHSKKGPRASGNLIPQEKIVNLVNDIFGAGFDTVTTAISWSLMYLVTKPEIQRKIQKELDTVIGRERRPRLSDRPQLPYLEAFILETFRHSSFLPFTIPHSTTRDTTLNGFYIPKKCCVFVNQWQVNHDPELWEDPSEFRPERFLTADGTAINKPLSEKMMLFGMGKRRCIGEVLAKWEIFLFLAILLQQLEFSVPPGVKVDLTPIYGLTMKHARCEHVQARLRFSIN
# Sequence of Cytochrome P450 2C19 (Homo sapiens) (P33261 whole entry, looked up): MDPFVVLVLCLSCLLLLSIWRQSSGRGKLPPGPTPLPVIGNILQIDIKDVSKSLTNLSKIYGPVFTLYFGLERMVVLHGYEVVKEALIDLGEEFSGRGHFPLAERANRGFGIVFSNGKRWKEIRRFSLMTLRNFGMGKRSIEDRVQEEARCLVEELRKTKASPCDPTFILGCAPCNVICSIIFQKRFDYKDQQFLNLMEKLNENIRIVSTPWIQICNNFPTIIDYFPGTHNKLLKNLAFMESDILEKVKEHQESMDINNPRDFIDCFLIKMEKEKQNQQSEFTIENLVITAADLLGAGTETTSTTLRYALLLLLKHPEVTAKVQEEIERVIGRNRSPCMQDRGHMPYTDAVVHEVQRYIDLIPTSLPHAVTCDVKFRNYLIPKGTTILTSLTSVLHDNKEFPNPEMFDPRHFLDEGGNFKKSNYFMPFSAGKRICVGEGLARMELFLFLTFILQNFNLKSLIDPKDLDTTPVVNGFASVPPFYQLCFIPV
# Sequence of Cytochrome P450 2D6 (Homo sapiens) (P10635 whole entry, looked up): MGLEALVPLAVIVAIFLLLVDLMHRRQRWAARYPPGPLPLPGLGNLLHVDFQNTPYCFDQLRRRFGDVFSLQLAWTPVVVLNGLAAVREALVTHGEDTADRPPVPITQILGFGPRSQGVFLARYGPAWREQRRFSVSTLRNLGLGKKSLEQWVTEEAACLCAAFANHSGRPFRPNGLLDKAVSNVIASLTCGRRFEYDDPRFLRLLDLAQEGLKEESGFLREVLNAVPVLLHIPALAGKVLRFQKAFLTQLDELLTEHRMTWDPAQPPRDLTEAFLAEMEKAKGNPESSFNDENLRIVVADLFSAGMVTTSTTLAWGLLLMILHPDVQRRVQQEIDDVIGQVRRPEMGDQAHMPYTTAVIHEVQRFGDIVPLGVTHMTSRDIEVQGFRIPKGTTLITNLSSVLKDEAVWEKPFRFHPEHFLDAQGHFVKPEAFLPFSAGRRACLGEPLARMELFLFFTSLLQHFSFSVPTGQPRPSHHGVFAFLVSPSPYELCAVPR
# Sequence of Cytochrome P450 2C9 (Homo sapiens) (P11712 whole entry, looked up): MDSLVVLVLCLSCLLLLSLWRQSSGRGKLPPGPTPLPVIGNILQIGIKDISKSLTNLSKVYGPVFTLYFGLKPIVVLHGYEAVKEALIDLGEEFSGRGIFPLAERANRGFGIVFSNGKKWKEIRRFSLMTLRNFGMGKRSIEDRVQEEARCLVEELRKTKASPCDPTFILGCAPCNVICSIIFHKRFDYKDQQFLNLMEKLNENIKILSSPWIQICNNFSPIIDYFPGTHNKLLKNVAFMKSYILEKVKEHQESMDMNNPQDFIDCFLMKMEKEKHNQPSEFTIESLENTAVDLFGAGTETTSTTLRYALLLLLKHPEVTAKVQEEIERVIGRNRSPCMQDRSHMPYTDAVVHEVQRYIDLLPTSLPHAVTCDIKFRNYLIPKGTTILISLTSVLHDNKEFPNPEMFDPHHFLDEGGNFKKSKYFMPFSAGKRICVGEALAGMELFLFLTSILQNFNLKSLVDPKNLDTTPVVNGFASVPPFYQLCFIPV
SMILES,Potency [1],Potency [2],Potency [3],Potency [4],Potency [5],Potency [6],Potency [7],Potency [8],Potency [9]
CC[C@H](N)c1ccccc1,inactive,inactive,inactive,35.6 µM (active),63.3 µM (active),inactive,31.7 µM (active),–,–
CCOP(=O)(CN(CCO)CCO)OCC,inactive,inactive,inactive,inactive,–,inactive,inactive,inactive,–
CC(C)(C)C(=O)Cl,inactive,inactive,inactive,inactive,–,inactive,inactive,inactive,inactive
ClCCCCl,inactive,inactive,inactive,inactive,–,inactive,inactive,inactive,23.9 µM (active)
O=C(O)CBr,inactive,inactive,inactive,inactive,–,inactive,inactive,inactive,inactive
COC(=O)c1ccccc1CS(=O)(=O)NC(=O)Nc1nc(OC)cc(OC)n1,inactive,inactive,inactive,inactive,–,inactive,inactive,inactive,–
ClCCN1CCCC1,inactive,inactive,inactive,inactive,–,inactive,inactive,inactive,inactive
O=C(Cl)OCc1ccccc1,inactive,inactive,inactive,inactive,–,inactive,inactive,inactive,–
C=CC(=O)OCCN(C)C,inactive,inactive,inactive,inactive,–,inactive,inactive,inactive,inactive
COc1ccc(C=O)cc1O,inactive,inactive,inactive,inactive,–,inactive,inactive,inactive,–
C[C@]12C=CC(=O)C=C1CC[C@@H]1[C@@H]2CC[C@@]2(C)[C@H]1CC[C@]2(C)O,inactive,inactive,inactive,inactive,inactive,inactive,inactive,–,–
CCc1ccc(C2CCNCC2)cc1,inactive,inactive,inactive,0.617 µM (active),–,inactive,inactive,inactive,inactive
O=C(Cl)CCl,inactive,inactive,inactive,71.4 µM (active),–,inactive,inactive,inactive,–
ClCOCCl,inactive,inactive,inactive,inactive,–,inactive,inactive,inactive,–
CCN[C@@H](C)Cc1ccccc1,inactive,inactive,inactive,6.28 µM (active),–,inactive,inactive,inactive,–
CCN(CCO)CCO,inactive,inactive,inactive,inactive,inactive,inactive,inactive,–,–
CCN[C@@H](C)Cc1cccc(C(F)(F)F)c1,inactive,inactive,inactive,2.45 µM (active),–,inactive,inactive,inactive,–
CCCCCCCCSC(=O)Oc1cc(Cl)nnc1-c1ccccc1,inactive,inactive,inactive,inactive,–,inactive,inactive,35.6 µM (active),–
Cn1c(CCCC(=O)O)nc2cc(N(CCCl)CCCl)ccc21,inactive,inactive,inactive,inactive,–,inactive,inactive,inactive,inactive
O=C1C2CC=CCC2C(=O)N1SC(Cl)(Cl)Cl (stereo not given),inactive,inactive,inactive,78.3 µM (active),–,inactive and 48.2 µM (active),inactive,31.6 µM (active) and 4.94 µM (active),–
CNC(=O)NC(O)C(Cl)(Cl)Cl (stereo not given),inactive,inactive,inactive,inactive,–,inactive,inactive,inactive,inactive
c1ccc2c(c1)CCNC2,inactive,inactive,inactive,7.28 µM (active),–,–,–,32.5 µM (active),–
NC1(c2ccccc2)CCCCC1,inactive,inactive,inactive,31.4 µM (active),–,inactive,inactive,inactive,–
CCC(C)(C#N)N=NC(C)(C#N)CC (stereo not given),inactive,inactive,inactive,inactive,–,inactive,inactive,inactive,inactive
ClCCCCCCCl,inactive,inactive,inactive,inactive,–,inactive,inactive,inactive,35.6 µM (active)
COP(=O)(OC)O/C(C)=C/C(=O)N(C)C,63.7 µM (active),14.3 µM (active),inactive,inactive,–,inactive,inactive,–,–
COc1cc(CC(C)N)cc(OC)c1OC (stereo not given),inactive,inactive,inactive,–,inactive,inactive,inactive,inactive,–
COc1cccc([C@@]2(O)CCCC[C@@H]2CN(C)C)c1,inactive,inactive,inactive,–,–,inactive,inactive,inactive,inactive
CN(C)CCN(C)C,inactive,inactive,inactive,inactive,–,inactive,inactive,inactive,–
